The source made the active and inactive calls. Unless noted, the rule behind the calls is not given here.
Tests used:
[1] = test system: Wnt5a (protein binding on small-molecule microarray); test: small molecules binding Wnt5a protein – biophysical, small-molecule microarray, 635/667 nm fluorescence, primary screen (AID 1142); conditions: 635 nm fluorescence, higher = more signal;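 note: fluorescence read at 667 nm with signal to noise per printed feature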
[2] = ATP-based viability of Huh7 replicon cells – cell-based, CellTiter-Glo luminescence, basal, 48 h, cytotoxicity control for HCV replication inhibitor project, primary screen (AID 1143); conditions: higher = more signal, called active from +8 up or from −8 down;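 note: Huh7 hepatoma cells carrying a hepatitis C replication reporter with no stimulus; test concentration not given here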
[3] = Pseudomonas biofilm growth suppression – PAO1 strain, BacTiter-Glo luminescence, LB-PBS, primary screen (AID 1144); conditions: P. aeruginosa PAO1 biofilm, 12 h, higher = more signal
[4] = basal CRE-LacZ reporter activity in PC12 – cell-based, unstimulated, primary screen (AID 1145); conditions: no forskolin, luminescence, 4.5 h, higher = more signal, called active from +8 up or from −8 down
[5] = forskolin-driven CRE-LacZ activity in PC12 – cell-based, CRE-LacZ reporter, forskolin-stimulated, primary screen (AID 1146); conditions: luminescence, 4.5 h, higher = more signal, called active from +8 up or from −8 down;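 note: PC12 cells with 6xCRE LacZ reporter stimulated by forskolin 10 µM; beta-galactosidase reporter signal reflecting CREB driven transcription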
[6] = target: Streptavidin (Streptomyces avidinii) (UniProt P22629); test: compounds binding control protein streptavidin – biophysical, small-molecule microarray, 635/667 nm fluorescence, artefact control for SMM compound annotation, primary screen (AID 1147); conditions: higher = more signal;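 note: signal reflects streptavidin binding to arrayed compounds as a control protein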
[7] = probe aInhba binding on compound microarray – biochemical, small-molecule microarray, 635/667 nm fluorescence, primary screen (AID 1148); conditions: higher = more signal;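 note: score merges 667nm spot fluorescence with signal-to-noise for antibody binding to printed compounds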
[8] = target: Torsin-1A (Homo sapiens) (UniProt O14656); test: TOR1A wild-type binding on microarray – cell lysate, small-molecule microarray, lysate, 635/667 nm, primary screen (AID 1149); conditions: COS7 hTOR1A-WT lysate, 635 nm fluorescence, higher = more signal
[9] = target: Torsin-1A (Homo sapiens) (UniProt O14656); test: torsin A mutant lysate binding on microarrays – cell lysate, small-molecule microarray, COS7 lysate, 635/667 nm fluorescence, primary screen (AID 1150); conditions: COS7 hTOR1A mutant lysate, 635 nm fluorescence, higher = more signal;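 note: score pools 667 nm emission and signal to noise measuring lysate protein binding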
[10] = test system: Sonic hedgehog protein (Shh); test: Sonic hedgehog microarray binding compounds – biochemical, small-molecule microarray, 635/667 nm fluorescence, primary screen (AID 1151); conditions: 635 nm fluorescence, higher = more signal;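 note: Shh protein binding to compounds spotted on small-molecule microarray slides; score combines spot fluorescence intensity with signal-to-noise across triplicate slides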

Chain of Streptavidin (Streptomyces avidinii) (P22629 whole entry, looked up): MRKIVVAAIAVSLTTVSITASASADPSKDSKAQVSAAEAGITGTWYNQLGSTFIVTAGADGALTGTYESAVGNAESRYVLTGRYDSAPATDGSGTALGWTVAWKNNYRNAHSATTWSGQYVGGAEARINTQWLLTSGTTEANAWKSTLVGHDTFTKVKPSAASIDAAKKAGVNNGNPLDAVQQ
Chain of Torsin-1A (Homo sapiens) (O14656 whole entry, looked up): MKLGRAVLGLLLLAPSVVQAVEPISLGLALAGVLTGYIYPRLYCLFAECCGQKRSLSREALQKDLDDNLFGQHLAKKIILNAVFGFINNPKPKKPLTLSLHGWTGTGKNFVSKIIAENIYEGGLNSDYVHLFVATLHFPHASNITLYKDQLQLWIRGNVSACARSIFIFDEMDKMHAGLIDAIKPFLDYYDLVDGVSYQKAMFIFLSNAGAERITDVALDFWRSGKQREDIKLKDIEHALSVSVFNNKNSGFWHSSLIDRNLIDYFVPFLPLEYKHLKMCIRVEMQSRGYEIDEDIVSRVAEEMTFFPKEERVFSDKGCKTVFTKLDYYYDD

SMILES	composite z-score [1]	z-score [2]	z-score [3]	z-score [4]	z-score [5]	composite z-score [6]	composite z-score [7]	composite z-score [8]	composite z-score [9]	composite z-score [10]
CCOC(=O)[C@H]1C/C=C/C[C@H](C(=O)OCC)C(=O)O[C@H]2[C@@H](OC)O[C@H](CO)[C@@H](OC(=O)Nc3cccc(F)c3)[C@@H]2OC1=O	0.39	-6.52 (inactive)	-0.509 (inactive)	0.765 (inactive)	-0.848 (inactive)	0.555	0.83	-0.24	0.118	0.849
O=C1C2C=CC(C(O)C3CCCCC3)N(Nc3ccc([N+](=O)[O-])cc3)C2C(=O)N1c1ccccc1 (stereo not given)	-0.457	-0.415 (inactive)	-0.998 (inactive)	0.537 (inactive)	1.13 (inactive)	0.48	-0.213	-0.465	-0.199	-1.09
COCCCN1C(=O)[C@@]2(c3ccc([N+](=O)[O-])cc3)CC(=O)N(C3CCCCC3)[C@@H]2c2ccc(CO)cc21	-0.0976	-0.253 (inactive)	0.0798 (inactive)	-0.761 (inactive)	-0.593 (inactive)	-0.226	-0.214	0.0116	-0.289	1.41
CCCC=C(CCC)[C@@H](NC(=O)Oc1ccc(F)cc1)c1ccc(C(=O)OC)cc1	0.0931	-3.08 (inactive)	-0.135 (inactive)	0.194 (inactive)	1.43 (inactive)	1.55	0.329	-0.0302	0.262	-0.69
O=C1O[C@H](c2ccccc2)[C@H](c2ccccc2)N2[C@H]1[C@@H](C(=O)O)[C@]1(C(=O)Nc3ccc(C#CCCO)cc31)[C@H]2c1ccc(O)cc1	-0.0604	-1.04 (inactive)	0.301 (inactive)	-1.28 (inactive)	-1.37 (inactive)	-0.668	0.161	0.309	0.499	0.0441
CC(C)C(=C=CC[C@@H](O)c1ccccc1OCCO)CCO	-0.0322	-3.75 (inactive)	0.0933 (inactive)	5.12 (inactive)	-0.366 (inactive)	0.666	-0.016	-0.502	-0.455	0.575
COCCOC(=O)N1C(=O)[C@@]2(c3cc(C#Cc4ccc(OC)cc4)ccc31)[C@H](C(N)=O)[C@H]1C(=O)O[C@H](c3ccccc3)[C@H](c3ccccc3)N1[C@@H]2c1ccccc1OCCO	0.753	-3.77 (inactive)	-0.438 (inactive)	-0.168 (inactive)	-0.134 (inactive)	0.784	0.398	0.666	1.81	1.66
CCOC(=O)C1=CCC(c2ccccc2)N(S(=O)(=O)CC[Si](C)(C)C)C1 (stereo not given)	-0.386	-4.87 (inactive)	-0.296 (inactive)	-0.322 (inactive)	0.497 (inactive)	-0.192	-0.363	1.04	0.673	-0.302
COc1ccc(C(=O)O[C@H]2CC[C@]3(C)C4=C(CCC3C2(C)C)[C@]2(C)CC[C@H]([C@H](C)CCCC(C)C)[C@@]2(C)CC4)cc1 (stereo not given in full)	0.314	-1.02 (inactive)	-1.6 (inactive)	0.131 (inactive)	-0.634 (inactive)	0.25	-0.103	0.344	0.609	1
CC(C)(C)OC(=O)CC[C@@]1(C(N)=O)N=C(c2ccc(OCCCO)cc2)O[C@@H]1c1ccccc1	0.22	-0.0043 (inactive)	-0.256 (inactive)	1.5 (inactive)	-1.12 (inactive)	0.818	-0.0533	0.361	1.42	-0.954
COCCCNC(=O)[C@@]1(Cc2ccccc2)N=C(c2ccc(OCCCO)cc2)O[C@H]1c1ccccc1	1.3	-1.99 (inactive)	0.669 (inactive)	-0.0249 (inactive)	-0.437 (inactive)	2.34	0.786	0.268	1.16	0.0157
CN(C)CCCNC(=O)[C@@]1(c2ccc([N+](=O)[O-])cc2)CC(=O)N(C2CCCCC2)[C@@H]1c1ccc(CO)cc1I	-0.107	-5.87 (inactive)	0.262 (inactive)	0.378 (inactive)	0.519 (inactive)	0.71	-0.016	0.343	0.306	0.279
C=CCNC(=O)[C@H]1[C@@H]2C(=O)O[C@@H](c3ccccc3)[C@@H](c3ccccc3)N2[C@@H](c2ccc(O)cc2)[C@]12C(=O)N(C(=O)OCCOC)c1ccc(C#CCNC(N)=O)cc12	0.415	0.621 (inactive)	0.283 (inactive)	0.0736 (inactive)	-0.036 (inactive)	-0.231	0.223	0.181	-0.0483	1.55
O=C1O[C@H](c2ccccc2)[C@H](c2ccccc2)N2[C@H]1[C@@H](C(=O)NC[C@H](O)c1ccccc1)[C@]1(C(=O)Nc3ccccc31)[C@H]2c1ccc(OCCO)cc1	0.187	-2.93 (inactive)	-1.13 (inactive)	-0.0784 (inactive)	-0.499 (inactive)	0.261	-0.0044	1.55	0.492	0.297
C=CCOC(=O)[C@@H]1[C@H]2C(=O)O[C@H](c3ccccc3)[C@H](c3ccccc3)N2[C@H](c2ccc(OCCOC(=O)[C@@H]3C[C@@H]4C(=O)N[C@@H](Cc5ccccc5)C(=O)N4[C@@H]3c3ccc(O)cc3)cc2)[C@@]12C(=O)Nc1ccc(I)cc12	0.425	-1.28 (inactive)	-0.606 (inactive)	-0.537 (inactive)	-0.526 (inactive)	0.122	0.0154	0.521	0.38	2.22
